PubChem BioAssay (NCATS)
Records with an inconclusive call do not appear. The source made the active and inactive calls. Unless noted, calls follow the shape of the dose curve; as a rule, active = well fitted cell-killing curve with a large enough effect; inconclusive = small, poorly fitted or top-dose-only effect; inactive = flat fitted curve, though single readings scatter.

Assays:
[1] = Cell Viability - LYMP2-017 (AID 972); also: series mostly up to about 92 µM; nearly all actives have a fitted effect of over 55% in size
Summary of the method: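 In this qHTS format, lymphoblastoid cells in complete medium receive test compound for a day at 37 C before ATP content is quantified by luciferase luminescence. Reported AC50 figures come from standard Hill-equation curve fitting.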

[2] = Cell Viability - LYMP2-019 (AID 973); also: nearly all actives have a fitted effect of over 55% in size
Summary of the method: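 AC50 values come from Hill-equation modelling of qHTS concentration-response curves, where viability is measured as luciferase-based ATP luminescence in the lymphoblastoid line after 24 hr compound exposure in complete culture medium.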

[3] = Cell Viability - LYMP2-021 (AID 974);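 also: compound exposure lasts 24 hours at 37 °C; nearly all actives have a fitted effect of over 55% in size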
Summary of the method: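 In qHTS format, compounds are tested against 2500 lymphoblastoid cells per well for 24 h; viable cell number is inferred from ATP-driven luciferase light, and Hill-equation fitting yields AC50 values.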

[4] = Cell Viability - LYMP2-023 (AID 975);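 also: cellular ATP measured by luciferase luminescence as viability proxy; series mostly up to about 92 µM; nearly all actives have a fitted effect of over 55% in size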
Summary of the method: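 In this qHTS, ATP-based luciferase luminescence (CellTiter-Glo) is quantified in human lymphoblastoid cells after 24 hr compound treatment at 37 C; tetraoctylammonium bromide serves as positive control. Concentration-response curves are Hill-fitted to give AC50.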

[5] = Cell Viability - LYMP2-025 (AID 976); also: series mostly up to about 92 µM
Summary of the method: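 Luminescent ATP readout after 24 hr treatment of a human lymphoblastoid line (LYMP2-025, 2500 cells/well, 37 C). Reagent developed 30 min at room temperature; AC50 fitted with the Hill equation.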

[6] = Cell Viability - LYMP2-002 (AID 977);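 also: series mostly up to about 92 µM; compound exposure lasted 24 h at 37 °C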
Summary of the method: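 Human lymphoblastoid cells (2500/well) in complete medium were preincubated 5 hr at 37 C, then exposed to compounds for 24 hr at 37 C. Intracellular ATP was read by CellTiter-Glo luminescence; AC50 came from Hill-equation concentration-response fits.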

[7] = Cell Viability - LYMP2-006 (AID 978); also: series mostly up to about 92 µM; nearly all actives have a fitted effect of over 60% in size
Summary of the method: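 Cells are seeded at 2500 per well and rested 5 hr at 37 C. Compounds are added across a concentration series for 24 hr at 37 C, after which ATP is quantified by luciferase luminescence.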

[8] = Cell Viability - LYMP2-007 (AID 979);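 also: cells exposed to compound for 24 h before reading; nearly all actives have a fitted effect of over 60% in size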
Summary of the method: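 Measured via luciferase-based ATP quantitation: lymphoblastoid cells, 24 hr compound exposure at 37 C, AC50 from Hill fits.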

[9] = Cell Viability - LYMP2-008 (AID 980); also: nearly all actives have a fitted effect of over 60% in size
Summary of the method: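 Measured: ATP-dependent luminescence, proportional to viable cell number, in human lymphoblastoid cells treated 24 hr with compound in complete culture medium. Values are AC50s from Hill-equation modelling of qHTS titrations.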

[10] = Cell Viability - LYMP2-010 (AID 981); also: nearly all actives have a fitted effect of over 55% in size
Summary of the method: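 This 24 hr viability screen uses LYMP2-010 lymphoblastoid cells, quantifies ATP via luciferase luminescence, and derives AC50 from Hill fits of qHTS concentration-response data.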

[11] = Cell Viability - LYMP2-012 (AID 982)
[12] = Cell Viability - LYMP2-014 (AID 983); also: series mostly up to about 92 µM; nearly all actives have a fitted effect of over 50% in size
Summary of the method: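 Quantitative HTS in lymphoblastoid cells: 24 hr compound exposure, then CellTiter-Glo ATP luminescence. Positive control was tetraoctylammonium bromide, 6.4pM to 92 uM.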

[13] = Cell Viability - LYMP2-016 (AID 984); also: nearly all actives have a fitted effect of over 55% in size
Summary of the method: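 Cells were seeded at 2500 per well and rested 5 hr before a 24 hr compound exposure at 37 C. Viability was then gauged as cellular ATP by luciferase luminescence, with AC50 values fitted to the Hill equation.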

[14] = Cell Viability - LYMP2-018 (AID 985); also: nearly all actives have a fitted effect of over 50% in size
Summary of the method: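 In this qHTS viability assay, cells are treated for 24 hr and cellular ATP is quantified by luciferase-based luminescence, with tetraoctylammonium bromide as positive control.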

[15] = Cell Viability - LYMP2-020 (AID 986)
Summary of the method: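 Cells at 2500 per well receive a 24 hr compound exposure at 37 C. Viability is measured as ATP-dependent luciferase luminescence, with AC50 modeled from qHTS concentration-response curves.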

[16] = Cell Viability - LYMP2-022 (AID 987); also: nearly all actives have a fitted effect of over 55% in size
Summary of the method: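 In this qHTS cytotoxicity screen, compound titrations were incubated 24 hr at 37 C with human lymphoblastoid cells in complete medium. Luciferase-based ATP luminescence provided the viability signal.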

[17] = Cell Viability - LYMP2-024 (AID 988); also: nearly all actives have a fitted effect of over 60% in size
Summary of the method: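 Cells at 2500 per well received compound for 24 hr after a 5 hr settling period. Viability was scored by CellTiter-Glo luminescence, with AC50 from Hill fits.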

[18] = Cell Viability - LYMP2-026 (AID 989); also: nearly all actives have a fitted effect of over 50% in size
Summary of the method: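 Acute toxicity screen in complete culture medium, with 24 hr compound exposure at 37 C. Viability read as cellular ATP via luciferase reaction, with tetraoctylammonium bromide (6.4pM to 92 uM) as positive control.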

[19] = Cell Viability - LYMP1-002 - Assay at 24 hr (AID 993)
Summary of the method: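 Viability was judged from intracellular ATP using a luciferase read-out, following a 24-hour compound incubation at 37 C of lymphoblastoid cells seeded at 2500 per well. Concentration-response data were fitted to the Hill equation for AC50.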

[20] = Cell Viability - LYMP1-002 - Assay at 40 hr (AID 994); also: nearly all actives have a fitted effect of over 60% in size
Summary of the method: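 Concentration-dependent ATP loss after 40 hr treatment at 37 C defined toxicity; AC50 values were obtained by fitting the standard Hill equation.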

[21] = target: Estrogen receptor (Homo sapiens) (UniProt P03372); assay: qHTS assay for small molecule antagonists of estrogen receptor alpha signaling (AID 588513; active = well fitted curve in the direction sought with a large enough effect in the signal ratio, with a control signal flat, not every such curve was filed as active; the % refers to the signal ratio)
Summary of the method: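 Fluorescence from CCF4 substrate after 2 h at room temperature gave reporter activity; cells had been exposed to compound and 0.5nM 17-beta-estradiol for 18 h at 37 C. Hill-equation fitting yielded IC50 and maximal response.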

Measured: Potency

Chain of Estrogen receptor (Homo sapiens) (P03372 whole entry, looked up): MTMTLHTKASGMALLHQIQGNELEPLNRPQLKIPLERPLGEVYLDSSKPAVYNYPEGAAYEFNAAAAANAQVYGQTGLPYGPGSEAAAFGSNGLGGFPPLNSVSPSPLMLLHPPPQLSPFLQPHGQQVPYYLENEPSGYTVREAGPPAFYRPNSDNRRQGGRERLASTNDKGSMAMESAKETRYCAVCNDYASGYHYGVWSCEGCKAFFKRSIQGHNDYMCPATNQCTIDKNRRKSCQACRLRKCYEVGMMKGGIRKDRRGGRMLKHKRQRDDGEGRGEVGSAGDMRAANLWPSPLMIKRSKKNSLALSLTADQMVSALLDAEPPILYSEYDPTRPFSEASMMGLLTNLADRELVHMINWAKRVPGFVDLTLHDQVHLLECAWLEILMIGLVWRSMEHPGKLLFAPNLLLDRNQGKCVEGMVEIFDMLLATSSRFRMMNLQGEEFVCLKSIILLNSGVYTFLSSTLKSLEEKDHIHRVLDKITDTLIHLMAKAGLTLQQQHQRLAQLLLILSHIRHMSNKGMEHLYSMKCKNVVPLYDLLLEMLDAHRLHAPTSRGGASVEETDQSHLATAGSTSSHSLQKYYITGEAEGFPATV

CCc1ccc(C(c2ccc(CC)cc2)C(Cl)Cl)cc1
inactive: [1] | [2] | [3] | [4] | [5] | [6] | [7] | [8] | [9] | [10] | [11] | [12] | [13] | [14] | [15] | [16] | [17] | [18] | [19] | [20] | [21]
